Measurements reported in publication PMC5540273 (PLoS ONE, 2017).

Experiments:
Details in all cases: concentration: 1 μM, replicates: in singlicate; n = 1
[1] = system: MET
[2] = system: T1, MINK
T1 construct: gene MINK1

[3] = system: MKK7
[4] = system: MKNK1
[5] = system: MKNK2
[6] = system: T2, MLCK
T2 construct: gene MYLK3

[7] = system: T3, MLK1
T3 construct: gene MAP3K9

[8] = system: MLK2
[9] = system: MLK3
[10] = system: MRCKA
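Also: KINOMEscan kinase panel screen.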

Compound	%Inh [1] [%]	%Inh [2] [%]	%Inh [3] [%]	%Inh [4] [%]	%Inh [5] [%]	%Inh [6] [%]	%Inh [7] [%]	%Inh [8] [%]	%Inh [9] [%]	%Inh [10] [%]
COc1cc(Nc2nccc(N3CCC(NC(=O)C4COc5ccccc5O4)C3)n2)cc(OC)c1OC (stereo not drawn) [GSK1379761]	19	0	0	0	31	12	63	4	44	0
Cc1nn2c(=O)cc(N3CCOCC3)nc2n1Cc1cccc(Cl)c1Cl [GSK2342769]	1	0	0	0	4	7	0	0	0	10
COc1cc2ncn(-c3cc(OCc4ccncc4)c(C(N)=O)s3)c2cc1OC [GSK336313]	0	15	19	5	2	0	0	0	19	0
